Compounds with a hit are over-represented: about 11% of the library has one in this group of screens.
hNpr1 antagonist: blocks ANP-stimulated signaling of human Npr1 receptor; HEK293 hNpr1 GloSensor cGMP, ANP-stimulated luminescence; Potency, µM (highest dose often 46.3 µM), most hits filed as inhibitors; hit rate 1.6% among 76,000; calls by dose curve; further: nearly all actives have a fitted effect of over 60% in size
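HEK293 cells stably expressing human Npr1 and cGMP GloSensor pGS-40F, loaded 2 h with 2% GloSensor reagent, given compound 30 min at room temperature. Luminescence read before and 20 min after 0.1 nM hNppA.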
HEK cytotox: kills HEK 293 cells | HEK 293 viability, ATP luminescence (CellTiter-Glo), 48-72 h | hit rate 6.6% among 94,000 | AID 1345083 | Potency, µM (titrated, usually from 115 µM), hits mostly inhibitors; further: nearly all actives have a fitted effect of over 60% in size
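ATP-coupled CellTiter-Glo luminescence served as viability read-out, recorded 10 min after reagent addition at room temperature. HEK 293 cells, 250 cells/well, had been incubated with pintool-transferred compound for 48 or 72 hr at 37 degree Celsius.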
NIH3T3 tox: NIH 3T3 cell cytotoxicity. NIH 3T3 viability, CellTiter-Glo ATP luminescence, 48-72 h. Potency, µM (titrated, usually from 96.7 µM), most hits filed as inhibitors. hit rate 4.3% among 94,000. AID 1345082; further: nearly all actives have a fitted effect of over 55% in size
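Cytotoxicity is measured as loss of cellular ATP: NIH 3T3 cells (400/well) are exposed to compound for 48 or 72 hr at 37 °C, then CellTiter-Glo luminescence is imaged after 10 min at room temperature.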
FLuc inh: Photinus pyralis luciferase inhibition | P08659 | purified P. pyralis luciferase, luminescence, biochemical | Potency, µM (doses to about 115 µM), actives largely listed as inhibitors | hit rate 2.5% among 76,000; further: nearly all actives have a fitted effect of over 65% in size
Target sequence (P08659 whole entry, looked up): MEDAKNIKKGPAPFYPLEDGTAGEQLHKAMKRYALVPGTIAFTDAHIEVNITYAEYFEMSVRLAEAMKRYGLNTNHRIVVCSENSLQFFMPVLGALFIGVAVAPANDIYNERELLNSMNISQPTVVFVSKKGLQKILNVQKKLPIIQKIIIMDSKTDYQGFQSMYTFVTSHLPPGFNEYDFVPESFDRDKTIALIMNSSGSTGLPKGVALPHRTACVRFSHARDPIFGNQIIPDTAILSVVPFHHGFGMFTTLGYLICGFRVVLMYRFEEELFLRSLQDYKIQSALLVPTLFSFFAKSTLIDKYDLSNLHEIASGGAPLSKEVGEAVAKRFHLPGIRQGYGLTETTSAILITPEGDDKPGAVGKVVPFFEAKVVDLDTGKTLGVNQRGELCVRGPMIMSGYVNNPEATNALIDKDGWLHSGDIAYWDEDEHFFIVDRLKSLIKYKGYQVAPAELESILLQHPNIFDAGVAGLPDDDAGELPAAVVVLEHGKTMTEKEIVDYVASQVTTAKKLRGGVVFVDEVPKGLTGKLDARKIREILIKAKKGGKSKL
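Luminescence read by CCD imager after adding enzyme (10nM final) to wells holding compound, titrated in qHTS. Substrates 10uM each D-luciferin and ATP; buffer 50mM Tris acetate pH 7.5, 10mM Mg acetate, Tween-20, BSA.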
Numbers stand for hits; - = inactive; ? = inconclusive; . = no result shown; ! = not active in a repeat. Unless noted, the call rests on the fitted dose curve; in most records, active means well fitted curve in the direction sought with a large enough effect; inconclusive means small, poorly fitted or top-dose-only effect, or another doubt; inactive means no such curve, though single readings can be large; an effect the other way counts as inactive or inconclusive.

SMILES | hNpr1 antagonist | HEK cytotox | NIH3T3 tox | FLuc inh
Cc1ccc2nc([C@H]3CCN(Cc4ccc(C(F)(F)F)cc4)C3)[nH]c2c1 | ? | 28.2µM | 35.5µM | -
CC(=O)N1CC(CN2C(=O)c3c(c(C)nn3-c3ccccc3)C2C2CC2)C1 (stereo not given) | . | ? | 22.4µM | .
CCCCn1c(=O)c(C(=O)N2CCN(C(=O)c3ccccc3C)CC2)nc2cccnc21 | . | - | - | .
COc1ccccc1-c1cccc(CN2CCCC(C(=O)N3CCN(C(C)=O)CC3)C2)c1 (stereo not given) | . | ? | - | .
O=C(NCc1cccc(Cl)c1)c1noc(-c2ccc(F)cc2)n1 | - | ? | 25.1µM | -
O=C1N(C2CCN(S(=O)(=O)c3ccccc3)CC2)C(c2ccncc2)C12CCCCC2 (stereo not given) | - | ? | - | -
O=c1n(-c2ccc(F)cc2F)nc2n1CCN(Cc1ccc(C(F)(F)F)cc1)C2 | ? | 79µM | - | -
Cc1ccc(OCc2nc(C3CN(C(=O)c4cc(C)nn4C)C3)no2)cc1 | ? | 45µM | - | 40µM
COc1ccc(OC)c(NC(=O)N2C[C@@H](F)C[C@H]2C(=O)N2CCCCC2)c1 | - | - | 11µM | -
COc1cccc(-c2ccc(CN3CCCC(NC(=O)c4ccccc4Cl)C3)cc2)c1 (stereo not given) | . | 20µM | 28µM | .
COc1ccc2[nH]c(C[C@@H]3C[C@@H](C(C)C)[C@H](CN)C=C3C)nc2n1 | ? | ? | ? | -
CSc1cccc(NC(=O)Nc2cccc(-c3ccc(N4CCCC4)nn3)c2)c1 | - | ? | ? | 1.8µM
O=C(OCc1ccccc1)N1CCOCC12CCN(Cc1ccc(F)cc1)CC2 | - | 70.8µM | ? | -
COc1ccc(F)cc1-c1ccc(CN2CCC(N[S+](=O)([O-])c3cccs3)C2)cc1 (stereo not given) | . | 40µM | ? | .
CCn1ncc(N2CCCC(CC(=O)N(C)C3CCN(C)CC3)C2)cc1=O (stereo not given) | . | - | - | .
N#Cc1ccc(C(=O)NC2CCN(c3cc(-c4ccc(Cl)cc4)[nH]n3)C2)cc1 (stereo not given) | ? | 44.7µM | ? | -
Cc1noc(-c2ccc3c(c2)OCO3)c1C(=O)NC(C)CCc1ccccc1 (stereo not given) | - | 45µM | ? | -
O=C1CC(c2ccccc2)N(S(=O)(=O)c2ccc3c(c2)OCCO3)CCCCCN1 (stereo not given) | - | - | - | -
CCCN1CCC2(CCN(C(=O)c3ccc(OC)cc3)CC2)Oc2ccccc21 | - | 45µM | ? | -
O=C(Nc1ccccc1)N[C@H]1CO[C@H]2[C@@H]1OC[C@H]2OC(=O)Nc1ccccc1 | - | ? | - | 44.7µM
N#Cc1ccc(C(=O)N2CCC(Cc3nc(C4CC4)n[nH]3)C2)cc1 (stereo not given) | . | - | ? | .
CN1CCN(Cc2nnc(C(=O)N3CCC[C@@H]3C(c3ccccc3)c3ccccc3)n2-c2ccccc2)CC1 | - | ? | ? | -
CN1CCCC1COc1ccc2c(n1)CN(Cc1ccc(F)cc1)C(=O)CO2 (stereo not given) | - | - | ? | -
COc1ccc(C(=O)NC2CCN(c3ccc4nnc(-c5ccccc5)n4n3)CC2)cc1 | . | 79µM | ? | .
O=C1NC(=NC2CCCC2)C2(CCCN(CC3CCCCC3)C2)N1c1cc(F)cc(F)c1 (stereo not given) | . | 35µM | 28µM | .
SMILES | hNpr1 antagonist | HEK cytotox | NIH3T3 tox | FLuc inh
COc1ccccc1Nc1ccnc(N2CCCC2C(=O)N(C)C)n1 (stereo not given) | . | - | - | .
O=C(NCc1ccc(Cl)cc1)c1cn2cc(-c3ccc(F)cc3)sc2n1 | . | 28µM | ? | .
Fc1ccc(-c2cn[nH]c2C2CCCNC2)cc1 (stereo not given) | - | - | - | -
O=C(NCCN[S+](=O)([O-])c1cccc(C(F)(F)F)c1)c1cccc(-c2ccsc2)c1 | . | ? | 40µM | .
O=C(c1cc(F)ccc1F)N1CC(Oc2ccc(-c3nc(-c4ccccc4)no3)cc2)C1 | ? | ? | - | ?
COc1ccc(CC(=O)NC2CCCN(c3cc(-c4ccc(F)cc4)[nH]n3)C2)cc1OC (stereo not given) | ? | 44.7µM | ? | -
CCc1csc(CNc2cc(C3CC(O)C3)nc(N)n2)n1 (stereo not given) | - | ? | ? | -
O=C(OCc1ccccc1)N1CCOCC12CCN(Cc1cccs1)CC2 | - | ? | 28.2µM | -
O=C(COc1ccccc1)N1CCC2(CC1)CN(Cc1ccccc1)CC2CO (stereo not given) | - | ? | ? | -
O=C(Nc1cccc(-c2nnc3n2CCCC3)c1)C1CCCC1 | - | - | - | -
COc1ccc(-c2cnc3n[nH]c(-c4ccc(OC)c(F)c4)c3n2)cn1 | - | ? | ? | -
Cc1ccc(C(=O)N2CCC(n3cc(-c4nc(-c5ccccc5)no4)nn3)C2)s1 (stereo not given) | ? | ? | - | -
CC(=O)Nc1cccc(-c2ncc3c(n2)OCCN(c2ccccc2)C3=O)c1 | - | - | 17.8µM | 28.2µM
Cc1ccc([C@H]2C[C@@H](O)[C@@H](O)[C@@H]2NC2CCOCC2)cc1 | - | - | - | -
CCOc1cc(-c2noc(-c3nnn4c3COC(c3ccc(F)cc3)C4)n2)ccc1OC (stereo not given) | - | - | - | -
Cc1noc(C)c1-c1cc2c(cc(C)n2C)c(-c2cnn(C)c2)n1 | - | ? | 39.8µM | -
CC(C)c1nc2c(c(-c3ccc(O)cc3)n1)CCN(C(=O)C1CC1)CC2 | . | - | - | .
COc1ncccc1-c1nccc2c(=O)cc(-c3ccncc3)oc12 | - | - | 28µM | -
O=C(c1cccc(Cl)c1)N1CCCC2(CN[S+](=O)([O-])c3cccnc3N2)C1 (stereo not given) | . | - | - | .
O=C(NCCc1ccccc1F)c1ccc2nnc(C3CC3)n2c1 | . | ? | - | .
CN(Cc1ccccc1)Cc1nnc(C(=O)N2CCC[C@@H]2c2cccc(F)c2)n1-c1ccccc1 | - | ? | ? | -
Fc1ccc(-c2ccc3ncc(Nc4ccnc(N5CCOCC5)c4)n3n2)cc1 | ? | 32µM | 8.9µM | -
c1ccc(-c2cn3c(n2)CO[C@@H](CNCc2ccc4ccccc4n2)C3)cc1 | - | ? | ? | -
O[C@@H]1CN(CC2CCNCC2)CC[C@H]1c1ccc2ccccc2c1 | - | ? | ? | -
CC(C)C[C@@H]1N[C@H](C(=O)NCC2CC2)Cc2cn(Cc3ccccn3)c3cccc1c23 | - | 44.7µM | 39.8µM | -
O=C(Cc1c[nH]c2ncc(-c3ccccc3)cc12)N1CC[S+](=O)([O-])CC1 | - | - | ? | ?
COc1cccc(-c2ccc(CN3CCCC3C(=O)N3CCN(c4ncccn4)CC3)cc2)c1 (stereo not given) | . | ? | 20µM | .
Cc1ccc(CNC(=O)c2cc3n(n2)CC(c2ccc(Cl)cc2)OC3)cc1 (stereo not given) | ? | ? | ? | -
COCC(=O)NCCNC(=O)c1cccc(-c2cc(F)ccc2OC)c1 | . | - | - | .

Source: PubChem BioAssay
